Source: the supplement of paper PMC12645437, “Orthogonal IMiD-Degron Pairs Induce Selective Protein Degradation in Cells” (ACS Chemical Biology, 2025)
The full ranking holds about 8,300 sequences; the median of “log2 fold change of degron read counts, EGFP-low vs EGFP+ sorted cells (limma voom), compound-induced degradation” is about -1.1, and the highest 2% start at about 3.2. What follows is part of a selection rich in the highest values, with near analogues and random picks from the rest.

Target: T1, CRBN, Q96SW2
T1 chain: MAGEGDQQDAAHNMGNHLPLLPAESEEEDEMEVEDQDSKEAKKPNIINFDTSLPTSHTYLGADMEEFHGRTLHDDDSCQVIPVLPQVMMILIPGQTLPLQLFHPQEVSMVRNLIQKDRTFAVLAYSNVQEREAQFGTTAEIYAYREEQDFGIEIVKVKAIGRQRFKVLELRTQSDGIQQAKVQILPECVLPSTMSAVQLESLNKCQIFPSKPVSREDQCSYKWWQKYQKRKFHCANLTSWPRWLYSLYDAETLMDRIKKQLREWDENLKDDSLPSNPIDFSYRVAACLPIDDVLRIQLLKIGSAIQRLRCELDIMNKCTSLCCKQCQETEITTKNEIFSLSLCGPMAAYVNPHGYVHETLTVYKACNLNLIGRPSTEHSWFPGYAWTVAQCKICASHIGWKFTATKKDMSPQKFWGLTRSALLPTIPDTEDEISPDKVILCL
Experiment: log2 fold change of degron read counts, EGFP-low vs EGFP+ sorted cells (limma voom), compound-induced degradation; higher = more compound-induced degradation of the degron-EGFP fusion; degrons are variants of IKZF1/3 zinc finger 2; compound dose not given here
Conditions: Jurkat, 18 h

[1] = compound: compound 19 (5-tert-butyl-thalidomide)
[2] = compound: compound 22 (5-morpholino-thalidomide)
[3] = compound: compound 33 (diphenyl IMiD analogue)
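Also: pooled lentiviral library of zinc finger degron-EGFP fusions in mCherry-positive Jurkat cells, FACS-sorted after compound exposure, with degron abundance counted by next-generation sequencing.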

Row | Sequence | log2 fold change of degron read counts [1] | log2 fold change of degron read counts [2] | log2 fold change of degron read counts [3] | log2 fold change of degron read counts (compound: thalidomide)
1 | FYCPQCGAHFTQKGNLLRHIKL [46F_47Y_49P_50Q_52G_53A_54H_55F_67L_, Q9UKT9] | 0.451 | 1.45 | 1.13 | -0.932
2 | FFCPQCGAEFTQKGNLLRHIKL [46F_47F_49P_50Q_52G_53A_54E_55F_67L_, Q9UKT9] | -0.388 | -1.02 | -0.943 | -1.93
3 | FMCPQCGAEFTQKGNLLRHIKL [46F_47M_49P_50Q_52G_53A_54E_55F_67L_, Q9UKT9] | -2.82 | -2.55 | 0.714 | -1.49
4 | FACEICGHVFTQKGNLLRHIKL [46F_47A_49E_50I_52G_53H_54V_55F_67L_, Q9UKT9] | -2.8 | -3.22 | -3.16 | -2.72
5 | FKCPVCGAYFTQKGNLLRHIKL [46F_47K_49P_50V_52G_53A_54Y_55F_67L_, Q9UKT9] | -2.09 | -2.57 | -2.35 | -1.29
6 | FDCDVCGADFTQKGNLLRHIKL [46F_47D_49D_50V_52G_53A_54D_55F_67L_, Q9UKT9] | -3.06 | -3.05 | -2.88 | -2.92
7 | FGCDVCGAVFTQKGNLLRHIKL [46F_47G_49D_50V_52G_53A_54V_55F_67L_, Q9UKT9] | -0.0514 | -0.272 | 0.863 | -1.24
8 | FICNQCGADFTQKGNLLRHIKL [46F_47I_49N_50Q_52G_53A_54D_55F_67L_, Q9UKT9] | -3.68 | -3.02 | -3.36 | -3.07
9 | FYCEVCGAKFTQKGNLLRHIKL [46F_47Y_49E_50V_52G_53A_54K_55F_67L_, Q9UKT9] | 3.48 | 3.66 | 1.65 | 1.54
10 | FHCEVCGAKFTQKGNLLRHIKL [46F_47H_49E_50V_52G_53A_54K_55F_67L_, Q9UKT9] | 2.92 | 1.93 | -0.596 | 0.387
11 | FFCEVCGAKFTQKGNLLRHIKL [46F_47F_49E_50V_52G_53A_54K_55F_67L_, Q9UKT9] | 3.53 | 3.42 | 1.26 | 1.64
12 | FCCEVCGAKFTQKGNLLRHIKL [46F_47C_49E_50V_52G_53A_54K_55F_67L_, Q9UKT9] | 3.23 | 2.43 | -0.571 | 2.71
13 | FNCEVCGAKFTQKGNLLRHIKL [46F_47N_49E_50V_52G_53A_54K_55F_67L_, Q9UKT9] | 1.99 | 0.318 | -2.12 | 0.139
14 | FVCEVCGAKFTQKGNLLRHIKL [46F_47V_49E_50V_52G_53A_54K_55F_67L_, Q9UKT9] | 0.611 | 1.89 | 0.0419 | 2.73
15 | FNCSVCGHVFTQKGNLLRHIKL [46F_47N_49S_50V_52G_53H_54V_55F_67L_, Q9UKT9] | -2.33 | -2.79 | -2.91 | -2.16
16 | FGCDICGALFTQKGNLLRHIKL [46F_47G_49D_50I_52G_53A_54L_55F_67L_, Q9UKT9] | 0.711 | -0.455 | 0.626 | -1.25
17 | FECPICGREFTQKGNLLRHIKL [46F_47E_49P_50I_52G_53R_54E_55F_67L_, Q9UKT9] | -3.21 | -2.49 | -0.551 | 0.22
18 | FFCDVCGAMFTQKGNLLRHIKL [46F_47F_49D_50V_52G_53A_54M_55F_67L_, Q9UKT9] | 1.26 | 0.949 | -0.289 | -2.16
19 | LCCPICGFECTQKGNLLRHIKL [46L_47C_49P_50I_52G_53F_54E_55C_67L_, Q9UKT9] | 0.863 | 1.38 | 1.36 | 2.2
20 | LYCEICGFCCTQKGNLLRHIKL [46L_47Y_49E_50I_52G_53F_54C_55C_67L_, Q9UKT9] | 3.35 | 3.28 | 3.07 | 1.36
21 | LNCEICGFCCTQKGNLLRHIKL [46L_47N_49E_50I_52G_53F_54C_55C_67L_, Q9UKT9] | 0.295 | -0.862 | -1.01 | -0.716
22 | LWCEICGFCCTQKGNLLRHIKL [46L_47W_49E_50I_52G_53F_54C_55C_67L_, Q9UKT9] | 2.9 | 3.31 | 2.14 | 0.752
23 | LDCEICGFCCTQKGNLLRHIKL [46L_47D_49E_50I_52G_53F_54C_55C_67L_, Q9UKT9] | -1.71 | -2.74 | -1.75 | -1.36
24 | LVCEICGFCCTQKGNLLRHIKL [46L_47V_49E_50I_52G_53F_54C_55C_67L_, Q9UKT9] | 1.06 | 1.69 | 1.86 | 2.44
25 | LFCEICGFCCTQKGNLLRHIKL [46L_47F_49E_50I_52G_53F_54C_55C_67L_, Q9UKT9] | 3.37 | 3.39 | 2.01 | 1.32
26 | LACEICGFCCTQKGNLLRHIKL [46L_47A_49E_50I_52G_53F_54C_55C_67L_, Q9UKT9] | 2.01 | 0.96 | -0.0283 | -0.106
27 | LSCEICGFCCTQKGNLLRHIKL [46L_47S_49E_50I_52G_53F_54C_55C_67L_, Q9UKT9] | 1.68 | 1.58 | 0.957 | 0.73
28 | LCCEICGFCCTQKGNLLRHIKL [46L_47C_49E_50I_52G_53F_54C_55C_67L_, Q9UKT9] | 0.944 | 0.646 | 1.13 | 1.21
